From PubChem BioAssay
Several values for one entry are separate records, joined by “and”; a condition that tells them apart may be missing. Equal entries are not always repeated. Inconclusive results are not listed. Some structures have more than one record in an assay (separate samples or runs), and their calls can disagree. Activity calls are given as the source filed them.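 How the source made its calls, unless noted: active means normalized viability below 100% at a tested concentration; inactive means the rest.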

Columns and labels:
[1] = Wnt pathway potentiators raising nuclear beta-catenin – imaging, WNT3A-conditioned medium, mouse C2C12, NPC library, primary screen (AID 1117326; in the data active means nuclear beta-catenin stimulation mostly above about 4.2%, no sharp cut-off; inactive means mostly below about 10%); details: stronger effect = higher value
[2] = stimulators of insulin release from INS-1E, primary screen, cell-based, 5 mM glucose, NPC library (AID 1117329;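 active means compound raises insulin release from rat beta cells at 5 mM glucose, no numeric limit stated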); details: rat INS-1E insulin secretion, at 10 µM, stronger effect = higher value
[3] = growth inhibition of GSK3B-pretreated HCT116 cells – cell-based, CellTiter-Glo, 0.2 to 20 µM (AID 1117336;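 active means compounds lowering colon cancer cell viability after pretreatment blocking the GSK3B kinase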); details: HCT116 viability after GSK3B inhibitor, at 20 µM, stronger effect = higher value
[4] = inhibition of endothelial tube formation, primary screen, imaging, VEGF stimulated, CD31 staining, tube area, NPC library (AID 1117340;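 active means compound that reduces growth-factor-driven endothelial tube area in a mixed cell culture, no cutoff stated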); details: VEGF-stimulated ADSC/ECFC co-culture, at 10 µM, stronger effect = higher value
[5] = GLP1 release stimulators, primary, NCI-H716, NPC library (AID 1117341;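 active means compound raises GLP1 secretion from the human gut endocrine cells, with no numeric limit stated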); details: NCI-H716 cells, at 10 µM, stronger effect = higher value
[6] = HCT116 colon cancer cell growth inhibition, primary screen, CellTiter-Glo luminescence, NPC library (AID 1117342;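 active means compounds that lower survival of HCT116 colon cancer cells in the luminescence readout, no numeric limit stated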); details: at 20 µM (top of the series)
[7] = reduced SW480 viability measured with CellTiter-Glo, NPC library, primary (AID 1117343;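 active means compounds that lower viability of the colon cancer cells in the luminescence readout, with no numeric limit stated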); details: CellTiter-Glo luminescence; at 20 µM (top of the series) unless noted
[8] = NPC library primary testing for decreased DLD-1 cell viability via CellTiter-Glo (AID 1117346;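 active means compounds that lower survival of DLD-1 colon cancer cells in the luminescence readout, no cutoff given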); details: DLD-1 viability, CellTiter-Glo luminescence; at 20 µM (top of the series)
[9] = system: Aerobactin synthetase IucA (Klebsiella pneumoniae); assay: inhibition of K. pneumoniae IucA enzyme – biochemical, Tocris library, absorbance (AID 1345561; call rule not given here;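 further: 100% = enzyme without compound and 0% = no enzyme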); details: purified IucA enzyme assay, absorbance (OD) read-out; stronger effect = lower value;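 tested at 8 µM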
[10] = viability loss in pontine glioma line – cell-based, JHH-DIPG-1, MIPE4.0, CellTiter-Glo, qHTS, dose response (AID 1347062; cut-off not given, nearly all actives have AC50 up to about 27 µM;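 on AC50: cells exposed to compound for two days before readout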); details: JHH-DIPG-1 viability, CellTiter-Glo ATP luminescence
[11] = growth inhibition of DIPG cells – cell-based, MIPE5.0 library, qHTS (AID 1347068; cut-off not given, nearly all actives have IC50 up to about 30 µM); details: SU-DIPG-XXV viability
[12] = viability loss with induced miR-34 in A549 – imaging, A549 dox-inducible miR-34, nuclei and caspase counts, primary screen (AID 1347080;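 active means compounds whose cell count with miR-34 switched on is under 0.7 times the count with it off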); details: A549 miR-34 inducible, Hoechst nuclei count, 48 h
[13] = galactose survival enhancers in mitochondrial complex I cybrids – cell-based, galactose medium, ATP luminescence, primary screen (AID 1645843;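 active means z-score of at least 1.8 in each of two replicates, scored against plate mean and spread of sample wells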;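 further: positive z means more ATP and so rescue of galactose-driven cybrid death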); details: complex I mutant cybrid cells, 72 h, stronger effect = higher value
[14] = viability loss in pontine glioma line – cell-based, SU-DIPG-XVII, MIPE5.0, CellTiter-Glo, qHTS, dose response (AID 1347060; cut-off not given, nearly all actives have AC50 up to about 26 µM;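 on AC50: cells exposed to compound for 48 hours before viability readout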); details: CellTiter-Glo ATP luminescence
[15] = viability loss in pontine glioma line – cell-based, SU-DIPG-XIII, MIPE4.0, CellTiter-Glo, qHTS, dose response (AID 1347061; cut-off not given, nearly all actives have AC50 up to about 37 µM;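 further: cells exposed to compound for 48 hours before readout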); details: CellTiter-Glo ATP luminescence
[16] = biological target: NAD(+) hydrolase SARM1 (Homo sapiens) (UniProt Q6SZW1); assay: blocking NAD cleavage by SARM1 SAM-TIR – cell lysate, NAD-Glo luminescence (AID 1508614;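 active means compound whose remaining NAD level is above about 45 nM, limit read from the data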); details: SAM-TIR HEK293T lysate NADase, at 1 µM, stronger effect = higher value
[17] = P. berghei load reduction in hepatocytes – cell-based, HepG2, luciferase luminescence, HepG2 viability, primary screen (AID 624349; in the data active means parasite load remaining mostly below about 12%, no sharp cut-off; inactive means mostly above about 10%;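 further: 100% = mean of DMSO negative control wells on the same plate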); details: P. berghei liver stage in HepG2, luciferase luminescence, concentration not given here; parasite load remaining: stronger effect = lower value; viability: measured here: HepG2 viability without parasites
[18] = MELAS cybrid and Rieske KO viability enhancers – cell-based, MELAS cybrids, Rieske KO mouse fibroblasts, CellTiter-Glo, primary screen (AID 1508586;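 active means mean z-score across replicates of 1.96 or higher in either the MELAS or the Rieske mutant cell line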;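 further: z relative to plate mean and SD of compound and empty wells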); details: low glucose
[19] = drug combination growth inhibition, ovarian cancer – cell-based, oncology-focused library, rucaparib conditional, profiling panel (AID 1508598); details: patient-derived ovarian cancer cells, CellTiter-Glo viability, 144 h, stronger effect = lower value
[20] = stronger effect = lower value, cell number ratio, induced over uninduced
[21] = measured here: relative caspase fold change +Dox/-Dox
[22] = measured here: total cells with miR-34 induction, stronger effect = lower value
[23] = measured here: total cells without miR-34 induction

Chain of NAD(+) hydrolase SARM1 (Homo sapiens) (Q6SZW1 whole entry, looked up): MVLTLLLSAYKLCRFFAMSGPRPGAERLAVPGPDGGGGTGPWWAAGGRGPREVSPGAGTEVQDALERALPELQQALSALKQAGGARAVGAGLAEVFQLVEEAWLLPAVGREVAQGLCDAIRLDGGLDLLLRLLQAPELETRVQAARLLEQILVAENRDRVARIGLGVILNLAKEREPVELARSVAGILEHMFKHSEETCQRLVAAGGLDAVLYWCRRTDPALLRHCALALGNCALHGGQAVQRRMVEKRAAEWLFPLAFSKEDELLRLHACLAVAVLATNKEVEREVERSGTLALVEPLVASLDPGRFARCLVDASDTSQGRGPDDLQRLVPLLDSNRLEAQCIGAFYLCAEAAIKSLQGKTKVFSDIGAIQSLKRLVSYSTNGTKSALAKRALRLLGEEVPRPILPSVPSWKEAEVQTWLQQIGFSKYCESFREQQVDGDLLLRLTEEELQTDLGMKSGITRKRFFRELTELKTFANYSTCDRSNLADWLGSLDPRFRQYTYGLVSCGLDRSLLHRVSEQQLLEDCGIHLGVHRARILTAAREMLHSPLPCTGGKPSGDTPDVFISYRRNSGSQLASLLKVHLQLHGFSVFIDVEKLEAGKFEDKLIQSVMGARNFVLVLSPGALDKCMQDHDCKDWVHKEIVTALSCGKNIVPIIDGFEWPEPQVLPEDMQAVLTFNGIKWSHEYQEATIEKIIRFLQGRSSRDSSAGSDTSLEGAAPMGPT

CC1(CN2CCC(n3c(=O)[nH]c4ccccc43)CC2)OCc2ccccc2-n2cccc21 (centres undefined)
active: viability decrease [3] 78.6% | inhibition of viability [6] 113% | viability decrease (inhibition) [7] 146% | viability decrease (inhibition) [8] 101%
6680: cell count [12, 23]
2%: nuclear beta-catenin stimulation ([1]; stimulation, at 2 µM)
1.14: fold change [12, 21]
6010: cell count [12, 22]
inactive: nuclear beta-catenin stimulation ([1]; at 10 µM) 2.3% | insulin secretion stimulation [2] -3.4% | tube area decrease [4] 7.2% | GLP1 secretion stimulation [5] 3.3% | remaining activity [9] 97.5% | outcome [10] | outcome [11] | fold change [12, 20] 0.899 | z-score [13] -0.665

CC[N+](CC)(CC)CCOc1ccc(/C=C/c2ccccc2)cc1
2640 and 2410: cell count [12, 22]
-0.8%: nuclear beta-catenin stimulation ([1]; stimulation, at 2 µM)
inactive: nuclear beta-catenin stimulation ([1]; at 10 µM) 0.4% | insulin secretion stimulation [2] 1.3% | viability decrease [3] -35.4% | GLP1 secretion stimulation [5] -1.8% | inhibition of viability [6] 46.8% | viability decrease (inhibition) [7] -6% | remaining activity [9] 112% | fold change [12, 20] 1.12 and 0.929 | z-score [13] -1.29 and -0.77
active: tube area decrease [4] 82.5% | viability decrease (inhibition) [8] 56.2%
0.542 and 0.715: fold change [12, 21]
2350 and 2590: cell count [12, 23]

Cl/C(=C\n1cncn1)c1ccc(Cl)cc1Cl
8590: cell count [12, 22]
9640: cell count [12, 23]
0.653: fold change [12, 21]
4%: nuclear beta-catenin stimulation ([1]; stimulation, at 2 µM)
inactive: nuclear beta-catenin stimulation ([1]; at 10 µM) 3.9% | insulin secretion stimulation [2] 2.4% | viability decrease [3] 3% | tube area decrease [4] -2.8% | GLP1 secretion stimulation [5] -1.4% | inhibition of viability [6] 30.3% | viability decrease (inhibition) [7] 13.4% | viability decrease (inhibition) [8] 24.2% | remaining activity [9] 121% | fold change [12, 20] 0.89 | z-score [13] -0.15

COCC(=O)O[C@]1(CCN(C)CCCc2nc3ccccc3[nH]2)CCc2cc(F)ccc2[C@@H]1C(C)C
186 and 534: cell count [12, 23]
-2.2%: nuclear beta-catenin stimulation ([1]; stimulation, at 2 µM)
108 and 550: cell count [12, 22]
0.681 and 1.08: fold change [12, 21]
active: viability decrease [3] 107% | tube area decrease [4] 67.6% | GLP1 secretion stimulation [5] 20.1% | inhibition of viability [6] 110% | viability decrease (inhibition) [7] 130% | viability decrease (inhibition) [8] 101%
inactive: nuclear beta-catenin stimulation ([1]; at 10 µM) 14.4% | insulin secretion stimulation [2] 3.5% | remaining activity [9] 86.1% | z-score [13] -1.29 and -0.675
0.582 (active) and 1.03 (inactive): fold change [12, 20]

O=C(O)Cn1c(C(=O)Nc2nc(-c3ccccc3Cl)cs2)cc2ccccc21
active: viability decrease [3] 104% | tube area decrease [4] 47.9% | inhibition of viability [6] 72.1% | viability decrease (inhibition) [7] 102% | viability decrease (inhibition) [8] 60.6%
8400: cell count [12, 23]
inactive: nuclear beta-catenin stimulation ([1]; at 10 µM) 0.7% | insulin secretion stimulation [2] 0.05% | GLP1 secretion stimulation [5] 5.4% | remaining activity [9] 99.8% | fold change [12, 20] 0.989 | z-score [13] 1.2
-0.5%: nuclear beta-catenin stimulation ([1]; stimulation, at 2 µM)
1.35: fold change [12, 21]
8300: cell count [12, 22]

CSCC[C@H](NC(=O)[C@H](Cc1c[nH]c2ccccc12)NC(=O)CCNC(=O)OC(C)(C)C)C(=O)N[C@@H](CC(=O)O)C(=O)N[C@@H](Cc1ccccc1)C(N)=O
active: AC50 [15] 0.935 µM
inactive: nuclear beta-catenin stimulation ([1]; at 10 µM) 0.1% | insulin secretion stimulation [2] 0.8% | viability decrease [3] -19% | tube area decrease [4] 5.2% | GLP1 secretion stimulation [5] 0.3% | inhibition of viability [6] -11.9% | viability decrease (inhibition) [7] 23.6% | viability decrease (inhibition) [8] -23.3% | outcome [14] | outcome [10] | outcome [11] | remaining NAD [16] 10 nM
1.3%: nuclear beta-catenin stimulation ([1]; stimulation, at 2 µM)

CS(=O)(=O)CCNCc1ccc(-c2ccc3ncnc(Nc4ccc(OCc5cccc(F)c5)c(Cl)c4)c3c2)o1
101% (inactive) and 97.5% (active): viability ([19]; at 1.25 µM, OCI-P5x cells, with rucaparib 20 µM, 100% = cells with rucaparib alone)
116% (inactive) and 91.4% (active): viability ([19]; at 1.25 µM, OCI-C5x cells, with rucaparib 10 µM, 100% = cells with rucaparib alone)
active: viability decrease [3] 106% | tube area decrease [4] 110% | inhibition of viability [6] 107% | viability decrease (inhibition) [7] 129% | viability decrease (inhibition) [8] 100% | AC50 [14] 18.6 µM | AC50 [15] 14.8 µM | AC50 [10] 18.7 µM | viability ([19]; at 0.000305 µM, OCI-P5x cells, with rucaparib 20 µM, 100% = cells with rucaparib alone) 95.1% and 93.3% | viability ([19]; at 0.00122 µM, OCI-P5x cells, with rucaparib 20 µM, 100% = cells with rucaparib alone) 96.9% and 99.7% | viability ([19]; at 0.00488 µM, OCI-P5x cells, with rucaparib 20 µM, 100% = cells with rucaparib alone) 95.5% and 98.8% | viability ([19]; at 0.313 µM, OCI-P5x cells, with rucaparib 20 µM, 100% = cells with rucaparib alone) 96.8% and 98.2% | viability ([19]; at 5 µM, OCI-P5x cells, with rucaparib 20 µM, 100% = cells with rucaparib alone) 95.6% and 97.1%
0.803 and 1.5: z-score ([18]; Rieske KO mouse fibroblast survival, CellTiter-Glo 72 h)
2.46 (active) and -0.221 (inactive): z-score ([18]; MELAS cybrid survival, CellTiter-Glo 48 h, stronger effect = higher value)
96.4% (active) and 103% (inactive): viability ([19]; at 0.0195 µM, OCI-P5x cells, with rucaparib 20 µM, 100% = cells with rucaparib alone)
3040 and 7890: cell count [12, 22]
102% (inactive) and 98.6% (active): viability ([19]; at 0.000305 µM, OCI-P5x cells, without rucaparib)
inactive: parasite load remaining [17] 44.4% | nuclear beta-catenin stimulation ([1]; at 10 µM) 31.2% | insulin secretion stimulation [2] 1.35% | GLP1 secretion stimulation [5] 2.8% | fold change [12, 20] 0.964 and 0.914 | viability ([19]; at 0.000305 µM, OCI-C5x cells, with rucaparib 10 µM, 100% = cells with rucaparib alone) 113% and 103% | viability ([19]; at 0.000305 µM, OCI-C5x cells, without rucaparib) 123% and 111% | viability ([19]; at 0.00122 µM, OCI-C5x cells, with rucaparib 10 µM, 100% = cells with rucaparib alone) 107% and 123% | viability ([19]; at 0.00122 µM, OCI-C5x cells, without rucaparib) 123% and 115% | viability ([19]; at 0.00122 µM, OCI-P5x cells, without rucaparib) 104% and 107% | viability ([19]; at 0.00488 µM, OCI-C5x cells, with rucaparib 10 µM, 100% = cells with rucaparib alone) 111% and 106% | viability ([19]; at 0.00488 µM, OCI-C5x cells, without rucaparib) 131% and 122% | viability ([19]; at 0.00488 µM, OCI-P5x cells, without rucaparib) 105% and 108% | viability ([19]; at 0.0195 µM, OCI-C5x cells, with rucaparib 10 µM, 100% = cells with rucaparib alone) 109% and 107% | viability ([19]; at 0.0195 µM, OCI-C5x cells, without rucaparib) 128% and 109% | viability ([19]; at 0.0195 µM, OCI-P5x cells, without rucaparib) 105% and 111% | viability ([19]; at 0.0781 µM, OCI-C5x cells, with rucaparib 10 µM, 100% = cells with rucaparib alone) 113% and 110% | viability ([19]; at 0.0781 µM, OCI-C5x cells, without rucaparib) 126% and 113% | viability ([19]; at 0.0781 µM, OCI-P5x cells, with rucaparib 20 µM, 100% = cells with rucaparib alone) 103% and 104% | viability ([19]; at 0.0781 µM, OCI-P5x cells, without rucaparib) 111% | viability ([19]; at 0.313 µM, OCI-C5x cells, with rucaparib 10 µM, 100% = cells with rucaparib alone) 119% and 112% | viability ([19]; at 0.313 µM, OCI-C5x cells, without rucaparib) 134% and 112% | viability ([19]; at 0.313 µM, OCI-P5x cells, without rucaparib) 115% and 118% | viability ([19]; at 1.25 µM, OCI-C5x cells, without rucaparib) 126% | viability ([19]; at 1.25 µM, OCI-P5x cells, without rucaparib) 108% and 114% | viability ([19]; at 5 µM, OCI-C5x cells, without rucaparib) 134% and 128% | viability ([19]; at 5 µM, OCI-P5x cells, without rucaparib) 106% and 118% | z-score [13] -0.555
3150 and 8630: cell count [12, 23]
101%: viability [17]
-0.2%: nuclear beta-catenin stimulation ([1]; stimulation, at 2 µM)
1.01 and 1.28: fold change [12, 21]
100% (inactive) and 93.5% (active): viability ([19]; at 5 µM, OCI-C5x cells, with rucaparib 10 µM, 100% = cells with rucaparib alone)
